NFkB transloc pot: enhances IL-1B driven NFkB nuclear translocation; HUVEC IL-1B NFkB p65 nuclear translocation imaging; activation, % at 2 µM; 94,000 tested, 0.3% active; AID 819;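 active = activation above 40%, about the mean plus 3 SD, also judged a hit on visual image review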;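 note: percent activation is computed from the nuclear over cytoplasmic p65 intensity ratio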
VCAM1 TNFa inh: reduces TNF alpha induced VCAM1 expression in HUVEC | HUVEC TNFa-induced VCAM-1 immunofluorescence, high-content imaging | inhibition, % at 2 µM | 95,000 tested, 0.48% active | AID 802;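 active = inhibition above the batch mean plus 3 SD, with images confirmed as a hit by eye, cut at about 37% in these data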
HUVEC tox TNFa: toxic to HUVEC cells under TNF alpha stimulation; 93,000 tested, 0.17% active; AID 848; cell count reduction, % at 2 µM; HUVEC TNFalpha-stimulated, Hoechst cell count, imaging;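 active = cell count reduction exceeding the screen mean by over 5 SD, scaled to untreated wells per plate, cut at about 78% in these data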;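 note: cells counted after 24 h of TNF alpha exposure following the 1 h pretreatment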
IL1B cytotox: toxic to HUVEC cells under IL-1B stimulation. HUVEC cell count loss, Hoechst imaging, IL-1B stimulated. cell count reduction, % at 2 µM. 94,000 tested, 0.41% active;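 active = cell count reduction more than 3 SD above the screen-wide mean, cut at about 70% in these data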
NFkB transloc inh: blocks IL-1B driven NFkB nuclear translocation in HUVEC cells; inhibition, % at 2 µM; AID 796; 94,000 tested, 0.43% active; HUVEC IL-1B NFkB p65 nuclear translocation imaging;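 active = inhibition above about 30% together with a positive call from visual inspection of the well image, limit read from the data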;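 note: nuclear over cytoplasmic p65 intensity ratio measured by imaging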
A number is an active result. A selection: hits, their analogues and other compounds. The true share with any hit is near 1.5%.

How did CSc1nc2sc3c(c2c(=O)n1C)CCC(C)C3 (stereo unspecified) do in these assays?
NFkB transloc pot: inactive; VCAM1 TNFa inh: inactive; HUVEC tox TNFa: inactive; IL1B cytotox: inactive; NFkB transloc inh: inactive

Results for Cc1cc2n(n1)C(c1c[nH]c3ccccc13)Nc1ccccc1-2 (stereo unspecified) ?
NFkB transloc pot: inactive; VCAM1 TNFa inh: inactive; HUVEC tox TNFa: inactive; IL1B cytotox: inactive; NFkB transloc inh: inactive

What do the screens show for `Cc1ccc(N=C2C(=S)N(c3ccc(C)cc3)C(=N)N2/N=C/c2ccc(Cl)cc2)cc1`?
NFkB transloc pot: inactive; VCAM1 TNFa inh: inactive; IL1B cytotox: inactive; NFkB transloc inh: inactive

Results for CCCOc1cccc(C2C(C(=O)c3ccco3)=C(O)C(=O)N2CCN(CC)CC)c1 (stereo unspecified) ?
NFkB transloc pot: 49; VCAM1 TNFa inh: inactive; HUVEC tox TNFa: inactive; IL1B cytotox: inactive; NFkB transloc inh: inactive

What do the screens show for `CCc1cc2c3c(c(=O)oc2cc1O)CCCC3`?
NFkB transloc pot: inactive; VCAM1 TNFa inh: inactive; HUVEC tox TNFa: inactive; IL1B cytotox: inactive; NFkB transloc inh: inactive

How did CC(C)C(NC(=O)C1CCCCC1)C(=O)NC1CCN(Cc2ccccc2)CC1 (stereo unspecified) do in these assays?
NFkB transloc pot: inactive; VCAM1 TNFa inh: inactive; HUVEC tox TNFa: inactive; IL1B cytotox: inactive; NFkB transloc inh: inactive

What do the screens show for `O=C(Nc1ccc(-c2nc3ccc(NC(=O)c4cccs4)cc3[nH]2)cc1)c1cccs1`?
NFkB transloc pot: inactive; VCAM1 TNFa inh: inactive; HUVEC tox TNFa: inactive; IL1B cytotox: inactive; NFkB transloc inh: inactive

How did Cc1ccc(-c2nn(-c3ccccc3)cc2CN(Cc2ccccc2)C(=O)c2ccco2)o1 do in these assays?
NFkB transloc pot: 46; VCAM1 TNFa inh: inactive; HUVEC tox TNFa: inactive; IL1B cytotox: inactive; NFkB transloc inh: inactive

Results for COc1ccc(NC(=S)NC(NC(=O)c2ccc(Cl)cc2Cl)C(Cl)(Cl)Cl)c([N+](=O)[O-])c1 (stereo unspecified) ?
NFkB transloc pot: inactive; VCAM1 TNFa inh: inactive; HUVEC tox TNFa: inactive; IL1B cytotox: inactive; NFkB transloc inh: inactive

Results for COc1ccccc1N1CCN(C(=O)c2cc(-c3ccc(Cl)cc3)on2)CC1 ?
NFkB transloc pot: inactive; VCAM1 TNFa inh: inactive; HUVEC tox TNFa: inactive; IL1B cytotox: inactive; NFkB transloc inh: 44

What do the screens show for `COC(=O)CN(c1cccc(F)c1)S(C)(=O)=O`?
NFkB transloc pot: 71; VCAM1 TNFa inh: inactive; HUVEC tox TNFa: inactive; IL1B cytotox: inactive; NFkB transloc inh: inactive

How did CCn1c2ccccc2c2cc(NC(=O)COc3ccc(OC)cc3)ccc21 do in these assays?
NFkB transloc pot: inactive; VCAM1 TNFa inh: inactive; HUVEC tox TNFa: inactive; IL1B cytotox: inactive; NFkB transloc inh: inactive

What do the screens show for `Cc1ccccc1C(=O)N1CCC(C(=O)Nc2ccc3c(c2)OCCO3)CC1`?
NFkB transloc pot: inactive; VCAM1 TNFa inh: inactive; HUVEC tox TNFa: inactive; IL1B cytotox: inactive; NFkB transloc inh: inactive

What do the screens show for `COc1ccccc1CNC(=O)c1ccccc1N`?
NFkB transloc pot: inactive; VCAM1 TNFa inh: inactive; HUVEC tox TNFa: inactive; IL1B cytotox: inactive; NFkB transloc inh: inactive

How did Cc1cc(=O)n(CCCO)c(O)c1C#N do in these assays?
NFkB transloc pot: inactive; VCAM1 TNFa inh: inactive; HUVEC tox TNFa: inactive; IL1B cytotox: inactive; NFkB transloc inh: inactive

What do the screens show for `O=C(CSc1nnc(-c2ccco2)n1-c1ccccc1)N1CCOCC1`?
NFkB transloc pot: inactive; VCAM1 TNFa inh: inactive; HUVEC tox TNFa: inactive; IL1B cytotox: inactive; NFkB transloc inh: inactive

Results for CCN=C1SC(C(N)=O)CC(=O)N1CC (stereo unspecified) ?
NFkB transloc pot: inactive; VCAM1 TNFa inh: inactive; HUVEC tox TNFa: inactive; IL1B cytotox: inactive; NFkB transloc inh: inactive

How did CCOc1ccc2ccccc2c1/C=N/n1cncn1 do in these assays?
NFkB transloc pot: inactive; VCAM1 TNFa inh: 88; HUVEC tox TNFa: inactive; IL1B cytotox: inactive; NFkB transloc inh: inactive

How did Cc1cc(Cl)c(OCCCSc2nc(C)cc(=O)[nH]2)c(Br)c1 do in these assays?
NFkB transloc pot: inactive; VCAM1 TNFa inh: inactive; HUVEC tox TNFa: inactive; IL1B cytotox: 90; NFkB transloc inh: inactive

What do the screens show for `Cc1nn(-c2ccccc2)c(C)c1C(=O)OCC(=O)N1c2ccccc2NC(=O)C1(C)C`?
NFkB transloc pot: inactive; VCAM1 TNFa inh: inactive; HUVEC tox TNFa: inactive; IL1B cytotox: inactive; NFkB transloc inh: inactive

What do the screens show for `O=C(Nc1c(-c2ccccc2)nc2ccccn12)c1ccco1`?
NFkB transloc pot: inactive; VCAM1 TNFa inh: inactive; HUVEC tox TNFa: inactive; IL1B cytotox: 93.5; NFkB transloc inh: inactive

What do the screens show for `O=C(CSc1nc2c(c(=O)[nH]1)CCCC2)Nc1ccc(Cl)cc1F`?
NFkB transloc pot: inactive; VCAM1 TNFa inh: inactive; HUVEC tox TNFa: inactive; IL1B cytotox: inactive; NFkB transloc inh: inactive

Results for COc1cccc(-n2nc3c(-n4ncc(C#N)c4N)nnc(C)c3c2C)c1 ?
NFkB transloc pot: inactive; VCAM1 TNFa inh: inactive; HUVEC tox TNFa: inactive; IL1B cytotox: inactive; NFkB transloc inh: 45.8

What do the screens show for `COc1cccc(-c2nc(CS(=O)(=O)CC(=O)NCCCOC(C)C)c(C)o2)c1`?
NFkB transloc pot: inactive; VCAM1 TNFa inh: inactive; HUVEC tox TNFa: inactive; IL1B cytotox: 94.8; NFkB transloc inh: inactive

Results for Cc1ccc(S(=O)(=O)Cn2nnnc2C(c2ccc(F)cc2)N2CCC(C(N)=O)CC2)cc1 (stereo unspecified) ?
NFkB transloc pot: inactive; VCAM1 TNFa inh: inactive; HUVEC tox TNFa: inactive; IL1B cytotox: inactive; NFkB transloc inh: inactive

How did Cc1c(Cc2ccccc2)sc(N)c1C(N)=O do in these assays?
NFkB transloc pot: inactive; VCAM1 TNFa inh: inactive; HUVEC tox TNFa: inactive; IL1B cytotox: 86.8; NFkB transloc inh: 98.4

How did COc1ccc2nc(C)c3cc(C)oc3c2c1 do in these assays?
NFkB transloc pot: inactive; VCAM1 TNFa inh: inactive; HUVEC tox TNFa: inactive; IL1B cytotox: 87; NFkB transloc inh: inactive

Results for CCOC(=O)c1ccc(NS(=O)C23CC4CC(CC(C4)C2)C3)cc1 (stereo unspecified) ?
NFkB transloc pot: inactive; VCAM1 TNFa inh: 54.3; HUVEC tox TNFa: inactive; IL1B cytotox: inactive; NFkB transloc inh: inactive

How did COc1cc(NC(=O)c2ccc(COCC(F)(F)F)o2)cc(OC)c1OC do in these assays?
NFkB transloc pot: inactive; VCAM1 TNFa inh: 50; HUVEC tox TNFa: inactive; IL1B cytotox: inactive; NFkB transloc inh: inactive

How did Cc1cc(Oc2ccc(C#N)cc2)nc(N2CCOCC2)n1 do in these assays?
NFkB transloc pot: inactive; VCAM1 TNFa inh: inactive; HUVEC tox TNFa: inactive; IL1B cytotox: inactive; NFkB transloc inh: 37

Results for O=C(NC1CCCCC1)c1ccc(CNc2ccccc2)o1 ?
NFkB transloc pot: inactive; VCAM1 TNFa inh: inactive; HUVEC tox TNFa: inactive; IL1B cytotox: 86; NFkB transloc inh: 34

How did CCOC(=O)c1cnc(-n2nc(C)cc2C)nc1NCCO do in these assays?
NFkB transloc pot: inactive; VCAM1 TNFa inh: inactive; HUVEC tox TNFa: inactive; IL1B cytotox: inactive; NFkB transloc inh: inactive

What do the screens show for `O=C(CC1(O)C(=O)Nc2ccc(Br)cc21)c1ccc2c(c1)OCO2` (stereo unspecified)?
NFkB transloc pot: inactive; VCAM1 TNFa inh: inactive; HUVEC tox TNFa: inactive; IL1B cytotox: inactive; NFkB transloc inh: inactive

Results for O=C(/C=C/c1cccs1)c1ccc(NC(=O)c2cccc(Br)c2)cc1 ?
NFkB transloc pot: inactive; VCAM1 TNFa inh: inactive; HUVEC tox TNFa: inactive; IL1B cytotox: inactive; NFkB transloc inh: inactive

What do the screens show for `COc1ccc(C(=O)c2ccc(OC)c3cccc(O)c23)cc1OC`?
NFkB transloc pot: inactive; VCAM1 TNFa inh: inactive; HUVEC tox TNFa: inactive; IL1B cytotox: inactive; NFkB transloc inh: inactive
